Only some compounds are listed: those with a hit (about 9.2% of all), similar ones and a draw of the others.
SMN2 splice up: enhancers of SMN2 splice variant expression. hit rate 2.8% among 210,000. AID 1458. HEK293 SMN2-luciferase splicing reporter, luminescence, 30-36 h. Potency, µM (highest dose often 46.1 µM), without a hit: at the highest dose activity change, positive = activation, actives largely listed as activators; note: % of control where 0% means no effect; nearly all actives have a fitted effect of over 55% in size
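HEK293 cells carry an SMN2 […]–luciferase reporter in which exon 7 inclusion puts luciferase in frame. Cells were plated 10-12 h before compound addition, then incubated 30-36 h at 37C. ONE-Glo luminescence was read; sodium butyrate at 4.5 mM final served as control.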
ELG1 genotoxic: induces genotoxicity in HEK293T cells with luciferase-tagged ELG1 | Potency, µM (doses to about 46 µM), inactives show at the top dose activity change, positive = activation, hits mostly activators | hit rate 1.3% among 330,000 | HEK293T ELG1-luciferase reporter, luminescence, 16 h; note: % of control where 0% means no effect; nearly all actives have a fitted effect of over 60% in size
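Genotoxic stress is detected as increased luminescence from luciferase-tagged ELG1 in HEK293T cells, measured with ONE-Glo after a 16 hr treatment at 37 °C.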
ELG1 DNA repair: inhibitors of ELG1-dependent DNA repair in HEK293T cells; HEK293T ELG1-luciferase reporter, luminescence, 16 h; DNA damage induced by 5-fluorouridine; Potency, µM (top dose mostly 46.1 µM), for the others: at the highest dose activity change, negative = inhibition, hits mostly inhibitors; hit rate 2.3% among 330,000; AID 504467; note: % is set by controls: 0 for no effect and ±100 for the full control effect; nearly all actives have a fitted effect of over 55% in size
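Reporter activity after DNA damage by 5-fluorouridine is monitored. Compound-treated cells incubate 16 hr at 37 °C, then ONE-Glo is added for 30 min before luminescence reading.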
NPC1 prom act: activators of NPC1 promoter. Huh7 NPC1 promoter luciferase reporter, 24 h. Potency, µM (doses to about 9.22 µM), for the others: at the top dose activation, most hits filed as activators. hit rate 2.4% among 320,000; note: % of control where 0% means no effect; nearly all actives have a fitted effect of over 60% in size
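Luciferase expression driven by the NPC1 promoter was measured in stably transfected Huh7 cells after a 24 h compound incubation, using a luciferase reagent and a luminescence read.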
Rab9 prom act: activators of Rab9 promoter. AID 485297. Huh7 Rab9 promoter-luciferase reporter, luminescence, 24 h. hit rate 2.8% among 320,000. Potency, µM (titrated, usually from 9.22 µM), without a hit: at the highest dose activation, negative = inhibition, most hits filed as activators; note: % of control where 0% means no effect; nearly all actives have a fitted effect of over 60% in size
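Rab9 promoter-driven luciferase in stably transfected Huh7 cells; 1500 cells/well rested 2 h, exposed to compound in DMSO for 24 h at 37 °C, 5% CO2. Luminescence read 10 min after adding luciferase reagent at ambient temperature.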
FLuc counter: firefly luciferase modulation, counter-screen for miR-21 project. P08659. purified FLuc, Km substrates, luminescence inhibition. Potency, µM (doses to about 57.5 µM), inactives show at the top dose activity change, negative = inhibition, usual class: inhibitors. hit rate 6.9% among 360,000. AID 588342;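 note: plate controls were vehicle for no effect and reference inhibitor for full effect; nearly all actives have a fitted effect of over 55% in size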
Target sequence (P08659 whole entry, looked up): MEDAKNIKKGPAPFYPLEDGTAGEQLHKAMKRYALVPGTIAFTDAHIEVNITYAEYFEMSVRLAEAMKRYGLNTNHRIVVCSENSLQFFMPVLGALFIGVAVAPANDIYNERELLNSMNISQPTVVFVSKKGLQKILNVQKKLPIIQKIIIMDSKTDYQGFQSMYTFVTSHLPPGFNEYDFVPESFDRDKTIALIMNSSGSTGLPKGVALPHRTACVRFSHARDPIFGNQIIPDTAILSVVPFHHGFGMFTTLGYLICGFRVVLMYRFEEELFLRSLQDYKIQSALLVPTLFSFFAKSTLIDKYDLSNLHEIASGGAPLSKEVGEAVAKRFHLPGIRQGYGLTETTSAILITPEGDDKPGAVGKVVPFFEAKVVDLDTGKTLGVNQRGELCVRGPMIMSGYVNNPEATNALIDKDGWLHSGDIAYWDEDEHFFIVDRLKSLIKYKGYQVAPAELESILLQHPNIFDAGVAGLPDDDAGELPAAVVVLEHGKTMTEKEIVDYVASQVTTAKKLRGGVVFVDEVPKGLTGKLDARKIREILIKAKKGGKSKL
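Purified P. pyralis luciferase (10nM final) with 10uM D-luciferin and 10uM ATP (Km levels) in 50mM Tris acetate pH 7.5, 10mM Mg acetate, 0.01% Tween-20, 0.05% BSA; qHTS 6-point titration, ~60 µM downward; luminescence read.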
* marks the source's active call; other numbers are inactive results; [ ] = dose if it differs, or a comment. Calls come from the whole dose curve; as a rule, active = well fitted curve in the direction sought with a large enough effect; inconclusive = small, poorly fitted or top-dose-only effect, or another doubt; inactive = no such curve, though single readings can be large; an effect the other way counts as inactive or inconclusive. Potency is the fitted concentration of half-maximal effect.

COc1cccc(NC(=O)CN(c2ccccc2OC)S(=O)(=O)c2cccs2)c1 was read as ELG1 genotoxic -7%, ELG1 DNA repair 21µM*, NPC1 prom act -4% and Rab9 prom act -4%.
Screening COc1ccccc1NC(=O)CSc1nnc2c(n1)[nH]c1ccccc12 returned SMN2 splice up -27% and FLuc counter -3%.
For CCN(CC)c1ccc(/C=N/Nc2nc3ccccc3[nH]2)c(O)c1 the results were SMN2 splice up -73%, ELG1 genotoxic inconclusive, ELG1 DNA repair inconclusive, NPC1 prom act -30%, Rab9 prom act -28% and FLuc counter 7.6µM*.
For CC(NC(=O)c1ccc(Nc2nc3ccccc3n3nnnc23)cc1)c1ccccc1 (centres undefined) the results were SMN2 splice up 18% and FLuc counter -2%.
For O=C(O)CCCNc1cc(N2CCC3(CC2)OCCO3)c2noc3c2c1C(=O)c1ccccc1-3 the results were SMN2 splice up -36%, ELG1 genotoxic inconclusive, ELG1 DNA repair inconclusive, NPC1 prom act 4µM*, Rab9 prom act 2.2µM* and FLuc counter 11µM*.
For CCOC(=O)c1ccc(Nc2ncccc2[N+](=O)[O-])cc1 the results were ELG1 genotoxic inconclusive, ELG1 DNA repair inconclusive, NPC1 prom act 2.5µM*, Rab9 prom act 1µM* and FLuc counter 7.6µM*.
O=C(O)c1ccccc1S(=O)(=O)CC(=O)N1CCCCC1 was read as ELG1 genotoxic 4%, ELG1 DNA repair 0%, NPC1 prom act 2%, Rab9 prom act -2% and FLuc counter -22%.
For CC12CCC(=O)N1C(C(=O)NCc1ccccc1F)CS2 (centres undefined) the results were ELG1 genotoxic 4%, ELG1 DNA repair 10%, NPC1 prom act 0%, Rab9 prom act -3% and FLuc counter 2%.
For c1ccc2c(c1)[nH]c1c(NCC3CCCO3)ncnc12 (centres undefined) the results were ELG1 genotoxic -10%, ELG1 DNA repair 15µM*, NPC1 prom act -3%, Rab9 prom act 2% and FLuc counter -1%.
Screening Cc1nc(Cl)c(C(=O)NC(=O)NCc2ccccc2)c(C)c1Cl returned SMN2 splice up -5%, ELG1 genotoxic 1%, ELG1 DNA repair 18%, NPC1 prom act -2%, Rab9 prom act -1% and FLuc counter 3%.
Screening O=C1CCC(=O)N1c1nc2nc(-c3ccccc3)cc(=O)n2[nH]1 returned SMN2 splice up 19%, ELG1 genotoxic 0%, ELG1 DNA repair -4%, NPC1 prom act -1%, Rab9 prom act -5% and FLuc counter -9%.
O=C(C1CCN(S(=O)(=O)c2ccccc2)CC1)N1CCc2ccccc21 was read as ELG1 genotoxic -3%, ELG1 DNA repair -3%, NPC1 prom act 21%, Rab9 prom act inconclusive and FLuc counter 21µM*.
For COc1cccc(C(=O)Nc2ccc(NC(C)=O)cn2)c1 the results were SMN2 splice up inconclusive, ELG1 genotoxic inconclusive, ELG1 DNA repair inconclusive, NPC1 prom act inconclusive, Rab9 prom act inconclusive and FLuc counter 21µM*.
Screening c1ccc(CCc2nc(-c3ccccc3)no2)cc1 returned SMN2 splice up 28%, ELG1 genotoxic inconclusive, ELG1 DNA repair inconclusive, NPC1 prom act inconclusive, Rab9 prom act inconclusive and FLuc counter 12µM*.
Screening COc1ccc(-n2c3c(cc(C#N)c2=O)C(=O)CCC3)cc1 returned ELG1 genotoxic 3%, ELG1 DNA repair 21%, NPC1 prom act -6%, Rab9 prom act 1% and FLuc counter -1%.
O=C1C=C(NCCO)C(=O)c2cnccc21 was read as SMN2 splice up -115%.
Screening COc1ccc(N(CC(=O)NCc2ccco2)C(=O)CCC(=O)Nc2nccs2)cc1 returned ELG1 genotoxic 1%, ELG1 DNA repair -6%, NPC1 prom act -5%, Rab9 prom act -3% and FLuc counter 1%.
For CCc1ccc(/C=C(/C#N)c2nc(-c3ccc(C)cc3)cs2)cc1 the results were SMN2 splice up 7% and FLuc counter 0%.
CCOC(=O)C1(Cc2ccccc2)CCCN(C(=O)c2cnn(CC)c2)C1 (centres undefined) was read as ELG1 genotoxic inconclusive, ELG1 DNA repair inconclusive, NPC1 prom act inconclusive, Rab9 prom act 4µM* and FLuc counter 15µM*.
Screening CCN(CC)S(=O)(=O)c1cccc(NC(=O)Nc2cccc(C(F)(F)F)c2)c1 returned SMN2 splice up -45%, ELG1 genotoxic -10%, ELG1 DNA repair 13µM*, NPC1 prom act 2%, Rab9 prom act 2% and FLuc counter -18%.
`O=C(NNC(=O)C12CC3CC(CC(C3)C1)C2)c1ccccc1F` gave ELG1 genotoxic 0%, ELG1 DNA repair 7%, NPC1 prom act -1%, Rab9 prom act -1% and FLuc counter -2%.
For CCCCc1nc2cc(C(=O)N3CCCC(COC)C3)ccc2o1 (centres undefined) the results were ELG1 genotoxic inconclusive, ELG1 DNA repair inconclusive, NPC1 prom act 4µM*, Rab9 prom act 4µM* and FLuc counter 17µM*.
For CCCC(=O)Nc1ccc(NC(=O)c2cccc(OC)c2)nc1 the results were SMN2 splice up inconclusive, ELG1 genotoxic 12%, ELG1 DNA repair inconclusive, NPC1 prom act inconclusive, Rab9 prom act 3.2µM* and FLuc counter 12µM*.
Cn1c(=O)n(C)c2cc(NS(=O)(=O)c3ccccc3)ccc21 was read as ELG1 genotoxic 18µM*, ELG1 DNA repair inconclusive, NPC1 prom act -4%, Rab9 prom act 4% and FLuc counter 3%.
CCCCNC(=O)c1cc(-c2ccc(OC)cc2)on1 was read as SMN2 splice up 14µM*, ELG1 genotoxic 8.2µM*, ELG1 DNA repair inconclusive, NPC1 prom act 4µM*, Rab9 prom act 3.2µM* and FLuc counter 8.5µM*.
Screening CC1CCc2nc(NC(=O)COc3ccc(C(C)(C)C)cc3)sc2C1 (centres undefined) returned FLuc counter -8%.
Screening CC(=O)c1ccc(NC(=O)Cn2c(=O)oc3cc(S(=O)(=O)N4CCCCC4)ccc32)cc1 returned SMN2 splice up -3% and FLuc counter 0%.
COc1ccc(NC(=O)CN(C)C(=O)CCCc2nc3ccccc3s2)cc1 was read as ELG1 genotoxic inconclusive, ELG1 DNA repair 4%, NPC1 prom act -1%, Rab9 prom act 18% and FLuc counter inconclusive.
Cc1ccc2c(CN(C)Cc3cccc(F)c3)cc(=O)oc2c1 was read as ELG1 genotoxic inconclusive, ELG1 DNA repair inconclusive, NPC1 prom act inconclusive, Rab9 prom act 21%[1.84 µM] and FLuc counter 11µM*.

Screens as filed in PubChem BioAssay.
